A short description of test [1]: general cell-killing toxicity readout – plate reader, dry powder samples, cytotoxicity control for PAX8 inhibitor project, dose response (AID 743021). Particulars: cell line, non-specific cytotoxicity counter-screen; series mostly up to 35 µM. On the technique in general: The purpose of a counterscreen is to sort out artefacts and off-target activity.
Test [2] can be described thus: CMV-driven luciferase expression suppression in HEK293 – cell-based, luminescence, dry powder, counter-screen for Pax8 inhibitor project, dose response (AID 743020;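 active = signal-lowering compounds whose fitted half-maximal concentration is at or below twice the top tested dose in every run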;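 note: HEK293 cells stably expressing the CMV luciferase reporter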). The note with it: HEK293 CMV-luciferase reporter, SteadyGlo luminescence, 24 h; series mostly up to 35 µM.
Test [3] can be described thus: IGROV1 cell killing – plate reader, dry powder samples, PAX8 inhibitor project, dose response (AID 743043).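 Note: more negative means fewer viable cells or more cytotoxicity.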 Particulars: IGROV1 ovarian cancer cell cytotoxicity; series mostly up to 35 µM.
The nature of test [4]: OVCAR-3 cell viability loss – plate reader, dry powder samples, PAX8 inhibitor project, dose response (AID 743044). Particulars: NIH:OVCAR-3 ovarian cancer cell viability; max activity: at 35 µM, hits give low values unless noted; series mostly up to 50 µM.
The nature of test [5]: toxicity toward immortalized ovarian surface epithelium – cell-based, plate reader, dry powder samples, cytotoxicity control for PAX8 inhibitor project, dose response (AID 743045).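 Note: 0% = neutral control median and -100% = positive control median; more negative values mean more cell killing.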 Particulars: IOSE-T80 ovarian epithelial cells; series mostly up to 35 µM.
The nature of test [6]: OVCAR8 cell viability loss – plate reader, dry powder samples, PAX8 project, dose response (AID 743197). The note with it: series mostly up to 35 µM.
Test [7] is described as follows: A2780 cell killing – plate reader, dry powder samples, cytotoxicity control, dose response (AID 743046).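 Note: 0% = neutral control wells and -100% = cytotoxic reference compound.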 Particulars: A2780 ovarian cancer cytotoxicity; series mostly up to 35 µM.

The structures appear in SMILES notation. Measured potencies and affinities stand elsewhere. Records with an inconclusive call do not appear. Active and inactive are the calls of the source. Unless noted, the rule behind the calls is not given here.

In the case of `O=C(Nc1cccc(-c2ccc(N3CCCCC3)nn2)c1)C(F)(F)F`, the compound was called inactive in test [1].

As to `COc1cccc(N2CCN(C(=O)c3ccc(CS(=O)c4ccccc4Cl)o3)CC2)c1` (stereo not drawn), the compound was called inactive in test [1].

Turning to `C[C@H](CO)N1C[C@H](C)[C@H](CN(C)S(=O)(=O)c2ccc(Cl)cc2)OCCCC[C@H](C)Oc2ccc(NS(=O)(=O)c3ccc(F)cc3)cc2C1=O`, the compound was classed as inactive in test [2], in test [1], in test [3], in test [5] and in test [6]. Besides, the max activity in test [4] was 20.8% (inactive).

Consider `Cc1ccc2c(c1)c1c3n2CCN(CC(N)=O)C3CCC1` (stereo not drawn), for which the compound was classed as inactive in test [1].

Turning to `C[C@H]1CN([C@@H](C)CO)C(=O)Cc2cc(NC(=O)NC3CCCCC3)ccc2O[C@H]1CN(C)S(=O)(=O)c1ccc(Cl)cc1`, the call in test [2], in test [1], in test [3], in test [5], in test [7] and in test [6] was inactive.

Consider `C[C@H]1CCCCO[C@H](CN(C)Cc2ccc(C(F)(F)F)cc2)[C@@H](C)CN([C@@H](C)CO)C(=O)c2cc(NS(=O)(=O)c3ccc(Cl)cc3)ccc2O1`, for which the outcome in test [2], in test [1], in test [5] and in test [7] was inactive. In addition, the max activity in test [4] is 16.3% [at 1 µM, hits give low values] (inactive).

Turning to `Cc1ccc(S(=O)(=O)CC(CN2CCCCC2)N2CCCCC2)cc1` (stereo not drawn), the outcome in test [2], in test [1], in test [4], in test [5] and in test [7] was inactive.

`C[C@@H]1CN([C@H](C)CO)C(=O)c2cc(NS(=O)(=O)c3ccc(Cl)cc3)ccc2O[C@@H](C)CCCCO[C@@H]1CN(C)Cc1ccccc1`: the compound was called inactive in test [2], in test [3], in test [5], in test [7] and in test [6]. The max activity in test [4] is 22% [at 1 µM, hits give low values] (inactive).

In the case of `C[C@@H]1CN([C@@H](C)CO)C(=O)Cc2cc(NS(=O)(=O)c3ccc(Cl)cc3)ccc2O[C@H]1CN(C)Cc1ccc(Oc2ccccc2)cc1`, the call in test [2], in test [1], in test [5] and in test [7] was inactive.

As to `C[C@@H]1CCCCO[C@@H](CN(C)S(=O)(=O)c2ccc(Cl)cc2)[C@H](C)CN([C@H](C)CO)C(=O)c2cc(NS(=O)(=O)c3ccc(F)cc3)ccc2O1`, the result in test [2], in test [1], in test [5], in test [7] and in test [6] was inactive. The max activity in test [4] was 22.4% [at 2.1 µM, hits give low values] (inactive).

With `C[C@@H]1CCCCO[C@@H](CN(C)C(=O)Nc2cccc3ccccc23)[C@H](C)CN([C@H](C)CO)C(=O)c2cc(NS(=O)(=O)c3ccc(F)cc3)ccc2O1`, the compound was classed as inactive in test [2], in test [1], in test [5] and in test [7]. In addition, the max activity in test [4] is 12.2% [at 0.26 µM, hits give low values] (inactive).

Regarding `C[C@@H]1CCCCO[C@H](CN(C)C(=O)C2CCCCC2)[C@@H](C)CN([C@@H](C)CO)C(=O)c2cc(NC(=O)Nc3ccc(F)cc3)ccc2O1`, the result in test [2], in test [1] and in test [5] was inactive.

Take `O=C1CN(C(=O)Cn2ncc(Cl)c(Cl)c2=O)c2ccccc2N1`: the compound was called inactive in test [1].

As for `Cc1c(Nc2cc(Cl)c3nonc3c2[N+](=O)[O-])c(=O)n(-c2ccccc2)n1C`, in test [1], the call was inactive.

Regarding `Cc1nc2sc(C(c3ccco3)N3CCN(C(c4ccccc4)c4ccccc4)CC3)c(O)n2n1` (stereo not drawn), the result in test [2], in test [1], in test [5] and in test [7] was inactive.

Take `C#CCN(C[C@@H]1[C@@H](OC(=O)NCC2CCCCC2)[C@@H](OC(=O)NCC2CCCCC2)Cn2c(=O)ccc(=O)n21)S(=O)(=O)c1ccc(C)cc1`: the compound was called inactive in test [1].

Consider `Cc1ccc(S(=O)(=O)N(C)C[C@H]2Oc3cc(C#Cc4ccncc4)ccc3S(=O)(=O)N([C@@H](C)CO)C[C@@H]2C)cc1`, for which the compound was called inactive in test [2], in test [1], in test [3], in test [5] and in test [7].

For `CCC(=O)NC(c1ccc(C)cc1)c1ccc2cccnc2c1O` (stereo not drawn), the call in test [1] was inactive.

Take `COc1ccc(C(=O)c2ccc(Cl)c([N+](=O)[O-])c2)cc1`: the compound was called inactive in test [1].

On to `O=C(Nc1ccc(OCC(F)(F)C(F)F)c(C(F)(F)F)c1)c1ccccc1O`, for which the call in test [1], in test [5] and in test [7] was inactive.

For the compound `COc1ccccc1C#Cc1ccc([C@H]2[C@@H](CO)N(C(=O)C3CCCC3)[C@H]2C#N)cc1`, the call in test [5] and in test [7] was inactive.

Turning to `C[C@H](O)[C@@H]1CN2CCc3c([nH]c4ccc(-c5ccc6c(c5)OCO6)cc34)[C@@H]2C[C@@H]1N(C)C(=O)NC1CCCCC1`, the outcome in test [1] was inactive.

Regarding `CCCC(=O)NC(c1ccc(C(C)C)cc1)c1ccc2cccnc2c1O` (stereo not drawn), the call in test [1] was inactive.

For the compound `Cc1cc(C2=NNC(=NC3CC3)SC2)c(C)n1-c1ccccc1F`, in test [1], the call was inactive.

Regarding `C[C@@H]1CN([C@H](C)CO)C(=O)c2cc(NS(=O)(=O)c3ccccc3)ccc2O[C@@H](C)CCCCO[C@@H]1CN(C)Cc1ccc(C(F)(F)F)cc1`, the result in test [5] was inactive.

Turning to `COc1cc(-c2cnc3c(NC=O)cc(-c4ccccc4)cn23)cc(OC)c1OC`, the compound was called inactive in test [1].

For the origin of these results see PubChem BioAssay.
